# Screening data (PubChem)
# Pf Dd2 growth: blocks in vitro growth of P. falciparum Dd2; P. falciparum Dd2 growth, SYBR Green, 72 h; Potency, µM (highest dose often 28.9 µM), inactives show top-dose activity, negative = inhibition, hits mostly inhibitors; 120,000 tested, 4.3% active; AID 1347417; active = well fitted inhibition curve with a large enough effect;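 note: plate controls were DMSO vehicle for no effect and reference drug for full effect; nearly all actives have a fitted effect of over 65% in size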
#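 Readout: SYBR Green fluorescence, 485 nm excitation, 535 nm emission, after ~16 h lysis at 37C. Before that, Dd2-infected red cells (2.5% hematocrit) grew 72 h with compound, 29 uM top final concentration.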
# * hit, by the source's call; i = inactive; ! = a repeat was not active; [ ] = dose if it differs, or a comment. Only a selection was taken, and hits are over-represented in it overall. Potency is the fitted concentration of half-maximal effect.
SMILES,Pf Dd2 growth
CCOC(=O)C1CCN(Cc2ccccc2OCC(O)CN(C)C2CCCCC2)CC1 (stereo not given),10µM*
COc1ccccc1CCC(=O)N1C[C@H](c2nc(-c3cccnc3)no2)[C@@H](C)C1,-2%
CCCNC(=O)C1c2ccccc2C(=O)N(C2CCCCC2)C12CCCCC2 (stereo not given),i
CCc1csc(CNC(=O)c2ccc(N3CC[C@H](O)C3)nc2)n1,-6%
Cn1ncc(N2CCC(C(=O)Nc3ccccc3)C2)cc1=O (stereo not given),18%
Cn1c(Cn2cccn2)nnc1C1CC(NC(=O)c2cnco2)C1 (stereo not given),-3%
CCOc1ccc(C(O)Cn2ccn3nc(-c4ccccc4C)cc3c2=O)cc1 (stereo not given),13µM*
COc1ccccc1OCc1nc2c(n1Cc1ccccc1)C(=O)N(Cc1cccc(Cl)c1)CCN2,10µM*
O=C1CCN(S(=O)(=O)c2ccccc2)CCCN(C(=O)Nc2ccccc2F)CCN1,3%
CN(C(=O)CSc1nc2ccc(NC(=O)c3cccc(F)c3)cc2s1)c1ccccc1,-15%
CCOc1cccc(CNCCCSc2nnnn2C)c1,-4%
O=c1[nH]c(C2CCCN(Cc3cccc(-c4cccs4)c3)C2)nc2ccc(F)cc12 (stereo not given),8.9µM*!
COc1cccc(NC(=O)CSC2=Nc3ccccc3C3=NC(CC(=O)NCc4cccs4)C(=O)N23)c1 (stereo not given),i
OCCC1CN(c2nccc(-c3ccccn3)n2)CCN1Cc1ccoc1 (stereo not given),-11%
CC(C)NC[C@H]1COCc2nc3cc(C(F)(F)F)ccc3n21,-3%[44.1 µM]
Cn1cc(CN2CCN(c3cnccn3)CC2)c(-c2ccc(C3CCCCC3)cc2)n1,10µM*
O=C(Nc1ccc2c(N3CCCC3)ncnc2c1)c1ccccc1Cl,13µM*
CCN(CC)S(=O)(=O)N(C)CC1CCCN(CCc2ccccc2OC)C1 (stereo not given),2.8µM*
Cc1ccc(NC(=O)c2sc3nc(-c4ccc(F)cc4)ccc3c2N)cc1F,0%
CN1CCC(OC2CCN(C(=O)C(C)(C)C)CC2)CC1,4%
CC(=O)N1C[C@@H](C(=O)N2CCC(Cc3ccccc3)CC2)[C@H](c2nc(C)no2)C1,i
Cc1nn(Cc2ccccc2)c(C)c1[C@@H]1C=C[C@@H](NC(=O)CSCC(=O)O)C1,i
CCn1nc(CC(C)C)cc1C(=O)N1C[C@@H](NC(C)=O)[C@H](C(C)C)C1,-3%
CC1CCN(Cc2c(O)ccc3c(=O)c(Oc4ccccc4Cl)c(C(F)(F)F)oc23)CC1,0.63µM*
CC(C)NC(=O)N1CC[C@H](c2nc3ccc(F)cc3[nH]2)C1,i
SMILES,Pf Dd2 growth
N[C@H]1CN(S(=O)(=O)c2ccc(OC(F)F)cc2)C[C@@H]1C1CC1,5.6µM*
CCc1nc2c(c(-c3ccc(Cl)cc3)n1)CN(C(=O)c1ccccc1F)CC2,-11%
O=C(c1cccc(Cl)c1)N1CCC2(CC1)OCC(C(=O)N1CCCC1)N2C(=O)c1cccc(F)c1 (stereo not given),i
COc1ccc(CN2CCOC[C@H]2c2ncc(-c3ccc(C)cc3)[nH]2)cc1,-1%[44.1 µM]
O=C(O)Cn1nc(C2CCOCC2)nc1CC1NC(=O)NC1=O (stereo not given),0%
COC(=O)[C@H]1CCCN1C(=O)[C@@H]1[C@@H](NC(=O)NC(C)C)CCN1C(=O)c1cccn1C,26%[44.1 µM]
Cc1ccc(C(=O)NC2CCN(c3cc(-c4cccs4)[nH]n3)CC2)c(C)c1,i
CCOc1ccccc1NC(=O)CSc1nc2c(c(=O)[nH]1)CCC2,i
Cc1cc(F)ccc1NC(=O)c1ccc2nc(Cc3ccccc3)oc2c1,-21%
CCOC(=O)N1CCC(NC2CC(=O)N(CCc3ccc(OC)cc3)C2)CC1 (stereo not given),i
Cc1noc(C)c1S(=O)(=O)N1CC(n2cc(C(=O)NCc3ccncc3)nn2)C1,9%
CC(C)N[C@H]1C[C@@H](Cc2cc(-c3ccccc3)on2)C1(C)C,-8%[44.1 µM]
COCC1(c2nc(C3CCOCC3)nn2-c2ccncc2C)CC1,3%
c1ccc2c(c1)CCC(N1CCN(Cc3cc4n(n3)CCCNC4)CC1)C2 (stereo not given),i
CC(=O)N1c2ccc(S(=O)(=O)NCC3CCC(C(=O)Nc4ccc(C)c(C)c4)CC3)cc2CC1C (stereo not given),-20%
O=C(Cn1cc(S(=O)(=O)Cc2ccccc2Cl)c2ccccc21)NCc1ccccc1Cl,i
Cc1ccc(C(=O)N[C@@H]2CN(Cc3ccncc3)C[C@H]2CN(C)C)c(C)c1,-8%
O=C(Cn1cnnn1)N1C[C@@H](COCC2CC2)[C@H](c2ccncc2)C1,43%
CNC(=O)c1cc(-c2cccnc2)cc2c1OCCN2Cc1cccnc1,i
O=C1Cc2c(-c3cccc(C(F)(F)F)c3)n[nH]c2CN1Cc1ccccc1,i
O=C(Cc1ccccn1)N1CCc2nc(-c3ccc(Cl)cc3)nc(-c3ccccc3)c2C1,i
COc1ccc(C(=O)NC2CC2)c(OC2CCN(Cc3cccc(SC)c3)CC2)c1,-15%
CNC(=O)[C@@H]1CN(S(=O)(=O)c2cccs2)C[C@H]1c1nc(C)no1,11%
CN(C)CCN(C)Cc1cn(Cc2ccccc2)nc1-c1ccc2c(c1)OCO2,10µM*
CC1=C[C@@H](CNC(=O)c2cnccn2)[C@H](C(C)C)C[C@H]1Cc1nnc(-c2ccccc2F)o1,-6%
SMILES,Pf Dd2 growth
OC(c1ccccc1)c1nc(Nc2ccc(Cl)cc2F)n[nH]1 (stereo not given),i
Cc1cc(C)c(NC(=O)CN2C(=O)C3(SCC(=O)N3c3ccc(F)cc3)c3ccccc32)c(C)c1 (stereo not given),10µM*
Cn1ccnc1C(=O)N1CCCC(c2noc(COc3ccccc3F)n2)C1 (stereo not given),-13%
COCCC(=O)Nc1ccc2c(c1)CCC(=O)N2C,5%
CC(=O)N1CC2(Cc3ccccc31)CN(C(=O)c1ccccc1)C2,21%[44.1 µM]
COc1cccc(CN2CCCCCNC(=O)[C@@H]3CCC[C@@H]32)c1,i
CN(C(=O)CN1C(=O)NC2(CCOCC2)C1=O)C1CCCCC1,13%
O=C(Cc1ccsc1)Nc1cccc(-c2nnc3n2CCCC3)c1,8.9µM*
COc1ccc(C(=O)N2CCC(N3CC4CC(C3)[C@H]3CCCC(=O)N3C4)CC2)c(C)c1 (stereo not given in full),-7%
O=C(CN1CCCCCC1)N1CCC2(CC1)CN(Cc1ccccc1)CC2CO (stereo not given),i
O=[S+]([O-])(Nc1nncs1)c1ccc2c(c1)OCCN(Cc1cncc(F)c1)C2,i
Cc1cccc(-n2ncc(C(=O)N3CCN(C(=O)c4ccco4)CC3)c2C2CCN(C(=O)OC(C)(C)C)CC2)c1,i
CC(=O)Nc1ccc(Nc2nc3c(S(=O)(=O)c4cc(C)ccc4C)nnn3c3ccsc23)cc1,-24%
O=C(c1cccnc1)N1CC(COc2ccccc2)C2(C1)CN(c1ccccc1)C2 (stereo not given),-26%[44.1 µM]
COc1cc(CN2CCOCC2)ccc1OCC(O)CN1CCSCC1 (stereo not given),-8%
